Measured values: ChEMBL document CHEMBL3988442, “University of Dundee, Small-Polar-MMV Screening Library” (2021)
About 13,000 (27%) of roughly 48,000 compounds showed an effect of 50% or more. The list shows a part of the results.

test system: Wolbachia pipientis; experiment: Anti-Wolbachia Cell-Based Screen; assay type: functional; parameters: scale not given: in the data most compounds retested in dose-response had high values; details: 5 µM

Going from `COCc1nc(C2CC2)nn1-c1cccc(F)c1` to `COc1cccc(-c2noc(C3CCN(Cc4ccccc4F)C3)n2)c1.Cl` (stereo not given), the “Percent Effect” value rises from -12.44% to 108.2%.

Going from `Cc1ccc(Oc2ncccc2CNC2CCCCC2)cn1` to `CN(c1ncc(C(=O)NCc2ccccc2)c(N)n1)C1CCCCC1`, the “Percent Effect” value rises from -2.321% to 2.294%.

Compared with `CN(C)C(=O)N1CCN(C(=O)C(c2ccccc2F)N(C)C)CC1` (stereo not given), `CC(O)CN1CCN(C(=O)c2cccc3[nH]ncc23)CC1` (stereo not given) is higher in “Percent Effect” value: 0.4283% for the first, 5.765% for the second.

First: COc1cccc2c1ccn2CC(=O)Nc1nc[nH]n1
Second: COCC(=O)NCCn1ccc2c(OC)cccc21
The “Percent Effect” value of the first is higher: 91.25% for the first, -0.7831% for the second.

First: CSCC[C@H](NC(=O)Cn1ccc2c(Cl)cccc21)C(=O)O
Second: COc1cccc2c1ccn2CC(=O)N[C@@H](CCSC)C(=O)O
The “Percent Effect” value of the first is lower: 2.833% for the first, 11.73% for the second.

First: CC(=O)Nc1cccc2c1ccn2CC(=O)Nc1ncc[nH]1
Second: Cc1ccn(-c2ccccc2NCc2ncc[nH]2)n1
The “Percent Effect” value of the first is higher: 101.7% for the first, -9.69% for the second.

First: CCOc1ncccc1Cn1cc(-c2ccc(CO)o2)nn1
Second: CCCn1cc(-c2ccnc(NC3CCc4ccccc43)n2)c(C)n1 (stereo not given)
The “Percent Effect” value of the first is lower: -3.735% for the first, -0.7424% for the second.

First: CCN(CC)C(=O)C1(NCc2nc(C)c(C)o2)CCCCC1
Second: CCN(CC1CCOC1)C(=O)CCc1nc(C(C)(C)C)no1 (stereo not given)
The “Percent Effect” value of the first is lower: -3.366% for the first, -1.689% for the second.

Going from `CN(c1ccc(CNc2ccc(Cl)cn2)cc1)S(C)(=O)=O` to `NS(=O)(=O)c1ccc(CNC(=O)c2ccc(Cl)cc2F)cc1`, the “Percent Effect” value falls from 3.879% to -5.173%.

Compared with `COc1coc(C(=O)Nc2nc(C)cs2)cc1=O`, `COc1coc(C(=O)Nc2nc(-c3ccncc3)cs2)cc1=O` is lower in “Percent Effect” value: 134.8% for the first, 126.8% for the second.

Compared with `CC(=O)Nc1nc(C(=O)NC(C)c2cccnc2)cs1` (stereo not given), `CC(=O)Nc1nc(C(=O)NC(C)c2ccncc2)cs1` (stereo not given) is higher in “Percent Effect” value: -4.684% for the first, -2.068% for the second.

Going from `Cc1csc(NC(=O)C2CSCCC(=O)N2)n1` (stereo not given) to `CCOc1ccccc1C(CC(=O)Nc1nc(C)cs1)NC(C)=O` (stereo not given), the “Percent Effect” value rises from -7.391% to 0.8837%.

First: COc1ccc(NC(=O)C(C)(C)C)cc1OCc1cccnc1
Second: COc1ccc(NC(C)=O)cc1OCc1cccnc1
The “Percent Effect” value of the first is lower: -1.901% for the first, 0.9629% for the second.

First: COc1coc(C(=O)Nc2nc(-c3cccnc3)cs2)cc1=O
Second: COc1coc(C(=O)Nc2nc(-c3ccccn3)cs2)cc1=O
The “Percent Effect” value of the first is lower: 125.3% for the first, 131% for the second.

Compared with `COc1coc(C(=O)Nc2ccncc2)cc1=O`, `CCC(NC(=O)Nc1ccc(OC)c(C)c1)c1ccncc1` (stereo not given) is lower in “Percent Effect” value: 119.4% for the first, -4.572% for the second.

Going from `Cn1ccc(C(=O)Nc2nc(-c3ccc4c(c3)CCO4)cs2)cc1=O` to `Cn1ccc(C(=O)Nc2nnc(-c3ccccn3)[nH]2)cc1=O`, the “Percent Effect” value rises from -8.772% to -6.589%.

Going from `COc1cccc(SCC(=O)N2CCC(N3CCCC(O)C3)CC2)c1` (stereo not given) to `CN1CC(C(=O)N2CCC(Oc3ccccc3Cl)CC2)CC1=O` (stereo not given), the “Percent Effect” value falls from 2.194% to 1.662%.

First: COCc1csc(NC(=O)NCc2ccccn2)n1
Second: O=C(CCn1cc(Cl)cn1)Nc1ncccn1
The “Percent Effect” value of the first is higher: 11.42% for the first, -3.476% for the second.

First: Nc1nc(N2CCCCCC2)ncc1C(=O)NCc1ccc(F)c(Cl)c1
Second: Nc1nc(N2CCCCC2)ncc1C(=O)NCc1ccc(F)c(Cl)c1
The “Percent Effect” value of the first is higher: 114.6% for the first, 94.05% for the second.

First: CC1CCCN(c2ncc(C(=O)NCc3ccc(F)c(Cl)c3)c(N)n2)C1 (stereo not given)
Second: Cc1cc(C(N)=O)ccc1NC(=O)c1nc(N2CCCCC2)ncc1Cl
The “Percent Effect” value of the first is higher: 73.04% for the first, -13.62% for the second.

Going from `Cc1cccc(C(=O)NCc2ccc(N3CCCCC3)nc2)n1` to `Cc1cccc(N(CC(=O)N2CCCCC2)Cc2nc(=O)[nH][nH]2)c1`, the “Percent Effect” value rises from -4.595% to -2.957%.

Compared with `O=C(Nc1cc(Cl)ccn1)c1nc(N2CCCC2)ncc1Cl`, `O=C1CC2(CCN(C(=O)c3ccccn3)CC2)Oc2c(Cl)cc(Cl)cc21` is higher in “Percent Effect” value: -15.57% for the first, 107.9% for the second.

Going from `O=C(Cn1cc(C(=O)O)ccc1=O)NCc1ccc(F)c(Cl)c1` to `Cc1ccc(F)c(OC2(C(=O)O)CCN(C(=O)c3ccncc3)CC2)c1`, the “Percent Effect” value falls from 13.7% to 12.09%.

Compared with `Cc1cccc(C(C(=O)NCC2(Cn3nc(C)cc3C)CC2)N(C)C)c1` (stereo not given), `Cc1ccc(C)c(CC(=O)Nc2cccc(C(=O)N(C)C)n2)c1` is lower in “Percent Effect” value: -2.816% for the first, -5.2% for the second.

Compared with `Cc1ccc(CN2CC[C@H](c3nnc(COc4ccc(F)cc4)o3)C2)o1`, `COC(=O)c1cccc2nc([C@H]3CCN(Cc4ccccc4F)C3)oc12` is higher in “Percent Effect” value: -1.742% for the first, 4.5% for the second.

Going from `COc1cccc(-c2ncc(CN3CC[C@H](CO)[C@@H](O)C3)s2)c1` to `COc1cccc(-c2noc(C3CCN(Cc4ccccc4C)C3)n2)c1.Cl` (stereo not given), the “Percent Effect” value rises from 10.62% to 79.37%.

Going from `COc1cccc(-c2noc(C3CCN(Cc4cn(C)nc4C)C3)n2)c1` (stereo not given) to `COC(=O)c1cccc2nc([C@H]3CCN(Cc4ccccc4C)C3)oc12`, the “Percent Effect” value rises from -2.203% to 0.4423%.

First: Cc1n[nH]c(CN2CCN(c3ncnc4scc(C)c34)CC2)c1Cl
Second: CCc1nsc(N2CCCN(C(=O)c3ccc(CC)o3)CC2)n1
The “Percent Effect” value of the first is lower: -1.697% for the first, 0.3515% for the second.

Compared with `Cc1nc(C2CCN(C(=O)c3ccn(C)n3)CC2)c2sccn12`, `Cc1nc(C2CCN(C(=O)c3cscn3)CC2)c2sccn12` is higher in “Percent Effect” value: 109.4% for the first, 123.8% for the second.

Compared with `CC(O)c1cn(CC2CCN(C(=O)c3cscn3)CC2)nn1` (stereo not given), `Cc1nc(CN2CCO[C@H]3CN(C(=O)c4cscn4)C[C@H]32)cs1` is higher in “Percent Effect” value: -31.81% for the first, -19.39% for the second.

Going from `CCc1cnc(C)nc1NCCSc1nnc(C)n1CC` to `CC(=O)NCCc1nc(C(C)C)nn1-c1ccncc1C`, the “Percent Effect” value falls from -6.357% to -7.062%.

Compared with `c1cnnc(N2CCCC(NCc3ccc(-n4cncn4)cc3)C2)c1` (stereo not given), `O=C(c1ccccn1)N1CCN(c2ccc(-n3cccc3)nn2)CC1` is higher in “Percent Effect” value: -12.46% for the first, 9.922% for the second.

Compared with `CSCCc1n[nH]c2c1CN(S(=O)(=O)c1cn(C)c(C)n1)CC2`, `O=C(NCCC1=CCCCC1)c1n[nH]c2c1CCCC2` is higher in “Percent Effect” value: 5.686% for the first, 109.4% for the second.

Going from `O=C1C(NCc2nnc3n2CCCC3)CCN1c1ccccc1` (stereo not given) to `CCOc1ccccc1C1=CCN(C(=O)C2CCN(C)C(=O)C2)CC1` (stereo not given), the “Percent Effect” value rises from 4.078% to 103.5%.

Compared with `CC(C)NC(=O)CN(C)C1CCN(c2ccc(C#N)cn2)CC1`, `O=C(NCCC1=CCCCC1)C1CCN(c2ccc3nncn3n2)CC1` is higher in “Percent Effect” value: -9.804% for the first, 0.9872% for the second.

First: CC(C)CN1CCc2[nH]cnc2C12CCN(C(=O)c1ccccn1)CC2
Second: Cc1cccc(C2(O)CCN(C(=O)c3ccccn3)CC2)c1C
The “Percent Effect” value of the first is lower: 2.853% for the first, 8.443% for the second.

Going from `O=C1CC2(CCN(C(=O)c3ccccn3)CC2)Oc2c(Br)cc(Br)cc21` to `O=C1CC2(CCN(C(=O)c3ccncc3)CC2)Oc2c(Cl)cc(Cl)cc21`, the “Percent Effect” value rises from 106.1% to 113.6%.

First: O=C(c1ccncc1)N1CCN(c2ccc(F)cc2Cl)CC1
Second: CN1CCC(C(=O)N2CCC(=Cc3cccc(F)c3)CC2)CC1=O (stereo not given)
The “Percent Effect” value of the first is higher: 2.697% for the first, -1.128% for the second.

Compared with `Cc1oc(-c2ccco2)nc1CC(=O)NCC(C)(C)N(C)C`, `Cc1noc2ncnc(NC(CC(C)(C)C)c3cccnc3)c12` (stereo not given) is higher in “Percent Effect” value: -56.87% for the first, -8.396% for the second.

Compared with `CCCc1cc(C(=O)N2C[C@H]3CC=C(C)C[C@H]3C2)ccn1`, `CCCc1cc(C(=O)NCCC2=CCCCC2)[nH]n1` is higher in “Percent Effect” value: -1.263% for the first, -0.1472% for the second.

Compared with `Clc1cnccc1N1CCC(OC2CCOCC2)CC1`, `O=C(c1sccc1Br)N1CCOCC1` is higher in “Percent Effect” value: -17.26% for the first, 7.49% for the second.

Going from `Cc1ccc(NC(=O)CN(C)C(=O)c2ccc(-n3cccc3)nc2)nc1` to `O=C(NCCC1=CCCCC1)c1ccc(-n2cccc2)nc1`, the “Percent Effect” value rises from -2.8% to 122.4%.

First: O=C(NCCC1=CCCCC1)c1cc(-c2ccc(O)cc2)n[nH]1
Second: CCOc1cccnc1C(=O)N1CC=C(c2ccc(O)cc2)CC1
The “Percent Effect” value of the first is higher: 12.27% for the first, -4.198% for the second.

Compared with `CC1CCN(CCCNS(=O)(=O)Cc2ccccc2F)CC1`, `CS(=O)(=O)N1C[C@@H]2CC[C@H](C1)N(C(=O)CCn1cnc3ccccc31)C2` is higher in “Percent Effect” value: -5.574% for the first, 6.293% for the second.

Going from `Cc1ccc(C2=CCN(C(=O)C3CCN(C)C(=O)C3)CC2)cc1` (stereo not given) to `COc1ccc(C2=CCN(C(=O)C3CCN(C)C(=O)C3)CC2)cc1` (stereo not given), the “Percent Effect” value falls from 92.67% to -8.99%.

Going from `O=C(Cn1nnn(-c2cccs2)c1=O)NCC1CCOC1` (stereo not given) to `O=C(Cn1cc(I)cn1)N1CCOCC1`, the “Percent Effect” value falls from 8.767% to 0.7374%.

Going from `NC(=O)c1cccc(CCNCc2cnc(C3CCC3)s2)c1` to `Cc1nccc(-c2cccc(NCC(=O)N3CCNC3=O)c2)n1`, the “Percent Effect” value rises from -3.682% to 6.599%.

Going from `CCN1C(=O)C2(CCOCC2)c2cc(NC(=O)COC)ccc21` to `CCN1C(=O)C2(CCOCC2)c2cc(NC(=O)c3cccn3C)ccc21`, the “Percent Effect” value falls from 1.52% to 0.2171%.

Going from `COCC(=O)Nc1ccc2c(c1)C1(CCOCC1)CN2CCF.O=C(O)C(F)(F)F` to `CCC(=O)Nc1ccc2c(c1)C1(CCOCC1)CN2CCF.O=C(O)C(F)(F)F`, the “Percent Effect” value falls from 107% to 102.7%.

First: O=C(O)C(F)(F)F.O=C(c1ccc2ccc(N3CCN(CC4CC4)CC3)n2c1)N1CCCO1
Second: O=C(Cn1cc(-c2ccccc2)cn1)N1CCNC1=O
The “Percent Effect” value of the first is lower: -6.167% for the first, 110% for the second.

Going from `CCCNC(=O)Cn1cc(-c2ccccc2)cn1` to `CC(C)C(C)(C#N)NC(=O)Cn1cc(Cl)cn1` (stereo not given), the “Percent Effect” value falls from 1.367% to -4.371%.

First: O=C(Cn1cc(I)cn1)N1CCNC1=O
Second: O=C(Cn1cc(Cl)cn1)N1CCNC1=O
The “Percent Effect” value of the first is higher: 104.2% for the first, 95.03% for the second.

In the case of `O=C(Cn1cc(I)cn1)N1CCCC1`, the “Percent Effect” value is reported as 17.91%.
